PubChem BioAssay (EPA / NIEHS)
The source made the active and inactive calls. Rule for the calls: active = hit-call score of the fitted dose curve at least 0.9, where 1 is the maximum; inactive = score below 0.9.

How the values were obtained:
Settings in all cases: mRNA level, 48 h; actives raise or lower the signal
[1] = read-out: Tumor necrosis factor receptor superfamily member 6 (Homo sapiens) (UniProt P25445); test: LTEA_HepaRG_FAS: Life Technologies and Expression Analysis (LTEA) Assay for Fas cell surface death receptor (FAS) using HepaRG (AID 2283447)
In short: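 Differentiated human HepaRG cells, pre-cultured 48 h, were exposed in duplicate for 48 h to 8-point half-log concentrations (top 100 uM, 0.5% DMSO) in serum-free induction medium; FAS mRNA measured by qRT-PCR, normalized to ACTB/GAPDH/POLR2A, bidirectional fit versus DMSO.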

[2] = read-out: Fatty acid synthase (Homo sapiens) (UniProt P49327); test: LTEA_HepaRG_FASN: Life Technologies and Expression Analysis (LTEA) Assay for Fatty Acid Synthase (FASN) using HepaRG (AID 2283448)
In short: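 Cells were plated, cultured 48 h, switched to serum-free induction medium, then dosed in duplicate (max 100 uM, half-log dilutions, 0.5% DMSO) for 48 h. RNA was then isolated and FASN quantified by qRT-PCR.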

[3] = read-out: Cyclin D2 (CCND2), CCND2 (gene 894); test: LTEA_HepaRG_CCND2: Life Technologies and Expression Analysis (LTEA) Assay for Cyclin D2 (CCND2) using HepaRG (AID 2283449);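 note: CCND2 transcript measured by TaqMan qRT-PCR and normalised to three housekeeping genes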
In short: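 In this HepaRG study, an eight-point concentration series (max 100 uM, 0.5% DMSO) is applied for 48 h. CCND2 mRNA change is derived by qRT-PCR normalised to ACTB, GAPDH and POLR2A.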

[4] = read-out: Cyclin Dependent Kinase Inhibitor 1A (CDKN1A), CDKN1A (gene 1026); test: LTEA_HepaRG_CDKN1A: Life Technologies and Expression Analysis (LTEA) Assay for Cyclin Dependent Kinase Inhibitor 1A (CDKN1A) using HepaRG (AID 2283450)
In short: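 Read-out is CDKN1A mRNA by TaqMan qRT-PCR, normalized to three housekeeping genes and fitted in both directions against the DMSO baseline. Human HepaRG cells were treated 48 h with test chemicals up to 100 uM in half-log steps, 0.5% DMSO.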

[5] = read-out: catalase (CAT), CAT (gene 847); test: LTEA_HepaRG_CAT: Life Technologies and Expression Analysis (LTEA) Assay for catalase (CAT) using HepaRG (AID 2283452);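 for AC50: TaqMan qRT-PCR signal normalized to ACTB GAPDH and POLR2A housekeeping genes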
In short: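 Differentiated HepaRG cells in serum-free induction medium were dosed 48 h in duplicate, eight half-log concentrations from 100 uM in 0.5% DMSO. Transcript measured by TaqMan qRT-PCR, normalised to ACTB/GAPDH/POLR2A, fitted bidirectionally against DMSO.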

[6] = read-out: flavin-containing dimethylaniline monooxygenases 3 (FMO3), FMO3 (gene 2328); test: LTEA_HepaRG_FMO3: Life Technologies and Expression Analysis (LTEA) Assay for flavin-containing dimethylaniline monooxygenases 3 (FMO3) using HepaRG (AID 2283453);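 for AC50: FMO3 transcript by TaqMan qRT-PCR normalized to ACTB GAPDH and POLR2A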
In short: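 FMO3 transcript quantified by TaqMan qRT-PCR against three housekeeping genes after 48 h chemical exposure of HepaRG cells. Eight-point half-log series, top 100 uM, 0.5% DMSO vehicle; phenobarbital 1mM induction control; up- or down-regulation fitted.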

[7] = read-out: Cytochrome P450 (CYP1A1), CYP1A1 (gene 1543); test: LTEA_HepaRG_CYP1A1: Life Technologies and Expression Analysis (LTEA) Assay for Cytochrome P450 (CYP1A1) using HepaRG (AID 2283454)
In short: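 HepaRG, 48 h post-plating switched to serum-free induction medium; 8-pt conc-response (top 100 uM, half-log, 0.5% DMSO), duplicates, 48 h. Lysis in RLT, TaqMan qRT-PCR for CYP1A1; gain or loss vs DMSO.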

[8] = read-out: CFLAR gene, CFLAR (gene 8837); test: LTEA_HepaRG_CFLAR: Life Technologies and Expression Analysis (LTEA) Assay for CFLAR gene using HepaRG (AID 2283455)
In short: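 Gain- or loss-of-signal changes in CFLAR transcript were fitted bidirectionally relative to 0.5% DMSO. Cells (HepaRG, duplicate wells) were dosed for 48 h across eight half-log concentrations topping at 100 uM; quantitation by TaqMan qRT-PCR.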

[9] = read-out: Forkhead box O1 (FOXO1), FOXO1 (gene 2308); test: LTEA_HepaRG_FOXO1: Life Technologies and Expression Analysis (LTEA) Assay for Forkhead box O1 (FOXO1) using HepaRG (AID 2283456)
In short: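 Using one lot of HepaRG hepatic cells kept in 0.5% DMSO, the team applied test chemicals in duplicate, half-log dilutions from 100 uM, for 48 h. Expression, normalised to ACTB/GAPDH/POLR2A, was compared with vehicle in either direction.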

[10] = read-out: growth arrest and DNA damage 45 (GADD45A), GADD45A (gene 1647); test: LTEA_HepaRG_GADD45A: Life Technologies and Expression Analysis (LTEA) Assay for growth arrest and DNA damage 45 (GADD45A) using HepaRG (AID 2283458)
In short: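 Transcript induction or loss, quantified by TaqMan qRT-PCR against three housekeeping genes, is the read-out. HepaRG cells received chemicals for 48 h across eight half-log concentrations from 100 uM in 0.5% DMSO; gain and loss fitted relative to DMSO.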

[11] = read-out: Forkhead box O3 (FOXO3), FOXO3 (gene 2309); test: LTEA_HepaRG_FOXO3: Life Technologies and Expression Analysis (LTEA) Assay for Forkhead box O3 (FOXO3) using HepaRG (AID 2283459)
In short: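 Gene-expression endpoint: FOXO3 transcript level by qRT-PCR in HepaRG cultures treated 48 h with chemicals up to 100 uM (half-log, 0.5% DMSO vehicle).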

[12] = read-out: ABC Transporter (ABCB1), ABCB1 (gene 5243); test: LTEA_HepaRG_ABCB1: Life Technologies and Expression Analysis (LTEA) Assay for ABC Transporter (ABCB1) using HepaRG (AID 2283460)
In short: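 Human liver HepaRG line treated 48 h with up to 100 uM compound (eight half-log points, 0.5% DMSO); ABCB1 mRNA change fitted bidirectionally against DMSO controls.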

[13] = read-out: growth arrest and DNA damage 45 (GADD45B), GADD45B (gene 4616); test: LTEA_HepaRG_GADD45B: Life Technologies and Expression Analysis (LTEA) Assay for growth arrest and DNA damage 45 (GADD45B) using HepaRG (AID 2283461)
In short: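 HepaRG, ~100,000 cells/well, 48 h plating; serum-free induction medium; cpd 100 uM top, half-log x8, 0.5% DMSO, duplicate, 48 h; lysis in RLT, RNA isolation, qRT-PCR; norm ACTB/GAPDH/POLR2A; bidirectional fit vs DMSO.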

[14] = read-out: ABC Transporter (ABCC3), ABCC3 (gene 8714); test: LTEA_HepaRG_ABCC3: Life Technologies and Expression Analysis (LTEA) Assay for ABC Transporter (ABCC3) using HepaRG (AID 2283462)
In short: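 Human HepaRG, 48 h dosing, 8-pt half-log series from 100 uM, 0.5% DMSO vehicle, duplicates. ABCC3 mRNA by TaqMan qRT-PCR, housekeeping-normalized; bidirectional curve fit vs DMSO.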

[15] = read-out: ABC Transporter (ABCB11), ABCB11 (gene 8647); test: LTEA_HepaRG_ABCB11: Life Technologies and Expression Analysis (LTEA) Assay for ABC Transporter (ABCB11) using HepaRG (AID 2283463)
In short: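 Using HepaRG cultures held in 0.5% DMSO, chemicals were tested at half-log dilutions from 100 uM for 48 h. Induction or suppression of ABCB11 mRNA, normalized to ACTB, GAPDH and POLR2A, was fitted bidirectionally against vehicle.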

[16] = read-out: ABC Transporter (ABCC2), ABCC2 (gene 1244); test: LTEA_HepaRG_ABCC2: Life Technologies and Expression Analysis (LTEA) Assay for ABC Transporter (ABCC2) using HepaRG (AID 2283464)
In short: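 HepaRG, 48 h post-plating; serum-free induction medium; cpd 8-pt, 100 uM top, half-log, 0.5% DMSO, duplicate, 48 h. Readout: ABCC2 mRNA by qRT-PCR, norm. ACTB/GAPDH/POLR2A. Bidirectional fit vs DMSO baseline.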

[17] = read-out: Broad substrate specificity ATP-binding cassette transporter ABCG2 (Homo sapiens) (UniProt Q9UNQ0); test: LTEA_HepaRG_ABCG2: Life Technologies and Expression Analysis (LTEA) Assay for ABC Transporter (ABCG2) using HepaRG (AID 2283465)
In short: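 Gene expression of ABCG2 in HepaRG liver cells is quantified by qRT-PCR following 48 h exposure across an eight-point series topping at 100 uM. Values come from bidirectional fitting relative to DMSO vehicle.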

[18] = read-out: Cyclin D1 (CCND1), CCND1 (gene 595); test: LTEA_HepaRG_CCND1: Life Technologies and Expression Analysis (LTEA) Assay for Cyclin D1 (CCND1) using HepaRG (AID 2283451)
In short: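 HepaRG plated 48 h, medium switched to serum-free induction medium, chemicals added in duplicate (top 100 uM, half-log steps, 0.5% DMSO) for 48 h, cells lysed, RNA measured by TaqMan qRT-PCR.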

Measured: AC50

Sequence of Broad substrate specificity ATP-binding cassette transporter ABCG2 (Homo sapiens) (Q9UNQ0 whole entry, looked up): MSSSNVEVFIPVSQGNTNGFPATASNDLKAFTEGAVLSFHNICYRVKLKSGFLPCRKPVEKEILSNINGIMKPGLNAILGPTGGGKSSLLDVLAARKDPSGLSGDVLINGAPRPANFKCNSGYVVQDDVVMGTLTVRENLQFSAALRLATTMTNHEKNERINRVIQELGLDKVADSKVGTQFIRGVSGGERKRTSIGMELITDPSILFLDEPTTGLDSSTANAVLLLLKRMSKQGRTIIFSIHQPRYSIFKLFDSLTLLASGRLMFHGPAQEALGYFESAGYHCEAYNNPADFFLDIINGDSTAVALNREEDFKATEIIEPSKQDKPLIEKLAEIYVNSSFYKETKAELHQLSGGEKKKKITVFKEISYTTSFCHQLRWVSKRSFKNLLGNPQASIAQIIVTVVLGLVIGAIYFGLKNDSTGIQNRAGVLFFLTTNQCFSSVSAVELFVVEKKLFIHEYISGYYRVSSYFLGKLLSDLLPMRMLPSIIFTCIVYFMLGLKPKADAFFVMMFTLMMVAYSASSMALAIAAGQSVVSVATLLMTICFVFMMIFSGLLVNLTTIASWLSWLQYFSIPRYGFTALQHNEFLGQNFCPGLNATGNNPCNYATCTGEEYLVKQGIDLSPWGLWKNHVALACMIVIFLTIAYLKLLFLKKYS
Sequence of Fatty acid synthase (Homo sapiens) (P49327 whole entry, looked up): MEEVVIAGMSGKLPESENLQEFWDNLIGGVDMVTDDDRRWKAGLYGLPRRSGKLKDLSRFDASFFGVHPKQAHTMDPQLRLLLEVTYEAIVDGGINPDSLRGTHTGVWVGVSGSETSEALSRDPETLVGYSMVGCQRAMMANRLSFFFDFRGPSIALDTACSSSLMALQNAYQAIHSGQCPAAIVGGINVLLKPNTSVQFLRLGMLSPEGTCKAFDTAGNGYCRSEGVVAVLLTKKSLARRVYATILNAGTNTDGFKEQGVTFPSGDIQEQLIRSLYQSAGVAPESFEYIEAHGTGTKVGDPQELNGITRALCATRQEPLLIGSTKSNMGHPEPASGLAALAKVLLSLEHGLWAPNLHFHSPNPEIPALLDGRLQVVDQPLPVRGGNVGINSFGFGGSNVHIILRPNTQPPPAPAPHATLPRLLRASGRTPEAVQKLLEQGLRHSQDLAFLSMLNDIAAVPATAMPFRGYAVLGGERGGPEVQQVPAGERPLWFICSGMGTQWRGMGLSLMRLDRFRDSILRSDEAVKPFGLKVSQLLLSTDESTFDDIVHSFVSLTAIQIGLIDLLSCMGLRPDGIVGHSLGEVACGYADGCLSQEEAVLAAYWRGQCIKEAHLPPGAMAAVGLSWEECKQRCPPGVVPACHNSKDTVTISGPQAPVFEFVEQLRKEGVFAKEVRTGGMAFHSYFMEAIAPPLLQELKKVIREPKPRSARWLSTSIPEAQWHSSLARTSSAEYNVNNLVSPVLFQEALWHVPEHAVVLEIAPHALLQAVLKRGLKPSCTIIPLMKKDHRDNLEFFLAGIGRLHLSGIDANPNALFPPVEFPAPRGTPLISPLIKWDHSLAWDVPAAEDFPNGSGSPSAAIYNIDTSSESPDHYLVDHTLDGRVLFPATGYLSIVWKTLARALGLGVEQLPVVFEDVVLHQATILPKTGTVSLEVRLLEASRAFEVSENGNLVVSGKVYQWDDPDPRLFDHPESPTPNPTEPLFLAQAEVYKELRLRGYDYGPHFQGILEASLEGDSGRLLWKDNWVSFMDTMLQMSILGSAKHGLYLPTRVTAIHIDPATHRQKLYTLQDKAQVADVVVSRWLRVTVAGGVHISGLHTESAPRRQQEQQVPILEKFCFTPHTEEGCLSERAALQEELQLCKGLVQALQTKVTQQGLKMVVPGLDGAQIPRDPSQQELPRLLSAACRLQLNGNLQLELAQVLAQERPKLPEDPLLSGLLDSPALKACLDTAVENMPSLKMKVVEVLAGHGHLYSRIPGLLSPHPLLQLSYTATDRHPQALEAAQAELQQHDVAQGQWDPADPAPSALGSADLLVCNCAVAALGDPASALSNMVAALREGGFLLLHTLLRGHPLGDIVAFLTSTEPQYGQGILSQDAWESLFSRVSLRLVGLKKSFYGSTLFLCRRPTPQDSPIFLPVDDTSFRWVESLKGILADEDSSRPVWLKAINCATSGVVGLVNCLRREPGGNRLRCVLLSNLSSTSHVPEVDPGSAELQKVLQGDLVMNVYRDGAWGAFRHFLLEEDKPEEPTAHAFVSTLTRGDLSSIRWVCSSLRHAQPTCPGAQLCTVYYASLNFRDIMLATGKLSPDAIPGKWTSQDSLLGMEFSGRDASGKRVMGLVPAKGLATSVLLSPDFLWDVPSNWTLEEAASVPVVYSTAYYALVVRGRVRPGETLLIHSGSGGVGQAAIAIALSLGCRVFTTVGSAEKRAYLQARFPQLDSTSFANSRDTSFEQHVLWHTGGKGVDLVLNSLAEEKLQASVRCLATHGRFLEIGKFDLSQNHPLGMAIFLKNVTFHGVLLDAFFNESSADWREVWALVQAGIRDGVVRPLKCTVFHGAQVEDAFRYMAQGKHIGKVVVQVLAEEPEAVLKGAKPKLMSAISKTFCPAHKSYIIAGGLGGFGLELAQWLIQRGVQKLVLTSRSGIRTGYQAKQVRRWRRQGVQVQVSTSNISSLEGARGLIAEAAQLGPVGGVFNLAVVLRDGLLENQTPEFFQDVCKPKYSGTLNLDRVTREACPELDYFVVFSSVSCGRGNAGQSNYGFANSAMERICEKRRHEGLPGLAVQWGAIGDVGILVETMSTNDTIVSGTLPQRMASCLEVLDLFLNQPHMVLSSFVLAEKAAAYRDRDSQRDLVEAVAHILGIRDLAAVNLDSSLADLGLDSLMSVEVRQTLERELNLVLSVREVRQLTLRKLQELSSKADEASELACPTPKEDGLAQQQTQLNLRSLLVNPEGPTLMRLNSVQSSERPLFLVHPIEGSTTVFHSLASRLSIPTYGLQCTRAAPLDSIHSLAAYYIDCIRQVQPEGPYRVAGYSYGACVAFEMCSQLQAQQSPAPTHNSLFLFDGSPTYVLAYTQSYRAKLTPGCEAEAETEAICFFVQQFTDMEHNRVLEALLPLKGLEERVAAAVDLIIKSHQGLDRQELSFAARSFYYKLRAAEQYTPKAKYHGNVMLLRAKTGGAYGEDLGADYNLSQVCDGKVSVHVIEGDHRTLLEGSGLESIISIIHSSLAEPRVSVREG

OB(O)O
inactive: [1] | [2] | [3] | [4] | [5] | [6] | [7] | [8] | [9] | [10] | [11] | [12] | [13] | [14] | [15] | [16] | [17]

COC(=O)c1ccc(I)cc1S(=O)(=O)NC(=O)Nc1nc(C)nc(OC)n1
active: [7] 62.4 µM
inactive: [1] | [3] | [4] | [18] | [5] | [6] | [8] | [9] | [10] | [11] | [12] | [13] | [14] | [15] | [16] | [17]

CCOC(=O)C(C)Oc1ccc(Oc2nc3ccc(Cl)cc3o2)cc1 (stereo not drawn)
inactive: [1] | [4] | [5] | [6] | [8] | [9] | [10] | [11] | [12] | [13] | [14] | [16] | [17]
active: [7] 56.7 µM | [15] 9.92 µM

N[C@@H](Cc1cc(I)c(Oc2ccc(O)c(I)c2)c(I)c1)C(=O)O
active: [5] 7.94 µM | [6] 40 µM | [7] 0.0392 µM | [12] 73.3 µM | [13] 7.94 µM | [15] 7.94 µM | [16] 7.94 µM | [17] 70.5 µM
inactive: [1] | [2] | [3] | [4] | [8] | [9] | [10] | [11] | [14]

C[C@]12C[C@H](O)[C@H]3[C@@H](CCC4=CC(=O)CC[C@@]43C)[C@@H]1CC[C@@H]2C(=O)CO
active: [7] 50 µM | [12] 70 µM | [16] 67.9 µM | [17] 50 µM
inactive: [1] | [3] | [4] | [18] | [5] | [6] | [8] | [9] | [10] | [11] | [13] | [14] | [15]

CCCOC(=O)NCCCN(C)C
inactive: [1] | [2] | [3] | [4] | [5] | [6] | [7] | [8] | [9] | [10] | [11] | [12] | [13] | [14] | [15] | [16] | [17]

CCCOC(=O)c1ccc(C(=O)OCCC)nc1
active: [7] 24.8 µM
inactive: [1] | [3] | [4] | [5] | [6] | [8] | [9] | [10] | [11] | [12] | [13] | [14] | [15] | [16] | [17]

CCCCOC(=O)C(C)Oc1ccc(Oc2ccc(C(F)(F)F)cn2)cc1 (stereo not drawn)
active: [7] 9.92 µM
inactive: [1] | [4] | [5] | [6] | [8] | [9] | [10] | [11] | [12] | [13] | [14] | [15] | [16] | [17]

O=C(c1ccccc1)C1CCCCC1
inactive: [1] | [3] | [4] | [5] | [6] | [7] | [8] | [9] | [10] | [11] | [12] | [13] | [14] | [15] | [16] | [17]

O=C(O)C1(C(=O)Nc2ccc(Cl)cc2Cl)CC1
active: [5] 77.4 µM | [6] 67 µM | [7] 50 µM | [10] 80.7 µM | [12] 50 µM | [15] 61 µM | [16] 66.4 µM | [17] 78.2 µM
inactive: [1] | [4] | [8] | [9] | [11] | [13] | [14]

CC(C)CCCCCCc1ccc(O)cc1
inactive: [1] | [3] | [4] | [18] | [5] | [6] | [8] | [9] | [10] | [11] | [12] | [13] | [14] | [15] | [16] | [17]
active: [7] 50 µM

CCCN(CCC)c1c([N+](=O)[O-])cc(C(F)(F)F)c(N)c1[N+](=O)[O-]
active: [2] 50 µM | [7] 9.51 µM | [11] 50 µM | [12] 18 µM | [15] 22 µM | [16] 25.4 µM
inactive: [1] | [4] | [5] | [6] | [8] | [9] | [10] | [13] | [14] | [17]

COC(=O)CSc1cc(N=c2sc(=O)n3n2CCCC3)c(F)cc1Cl
inactive: [1] | [3] | [4] | [5] | [6] | [8] | [9] | [10] | [11] | [13] | [14] | [15] | [17]
active: [7] 64.9 µM | [12] 25.6 µM | [16] 50 µM

CCCCCCC(C)OC(=O)COc1nc(F)c(Cl)c(N)c1Cl (stereo not drawn)
inactive: [1] | [2] | [3] | [4] | [5] | [6] | [7] | [8] | [9] | [10] | [11] | [12] | [13] | [14] | [15] | [16] | [17]
